biological target: Neurogenic locus notch homolog protein 2 (Homo sapiens) (UniProt Q04721); experiment: small molecules binding Notch2 protein – biochemical, small-molecule microarray, 635 nm fluorescence, stem cell growth factors, primary screen (AID 1073); conditions: higher = more signal
Sequence (Q04721 whole entry, looked up): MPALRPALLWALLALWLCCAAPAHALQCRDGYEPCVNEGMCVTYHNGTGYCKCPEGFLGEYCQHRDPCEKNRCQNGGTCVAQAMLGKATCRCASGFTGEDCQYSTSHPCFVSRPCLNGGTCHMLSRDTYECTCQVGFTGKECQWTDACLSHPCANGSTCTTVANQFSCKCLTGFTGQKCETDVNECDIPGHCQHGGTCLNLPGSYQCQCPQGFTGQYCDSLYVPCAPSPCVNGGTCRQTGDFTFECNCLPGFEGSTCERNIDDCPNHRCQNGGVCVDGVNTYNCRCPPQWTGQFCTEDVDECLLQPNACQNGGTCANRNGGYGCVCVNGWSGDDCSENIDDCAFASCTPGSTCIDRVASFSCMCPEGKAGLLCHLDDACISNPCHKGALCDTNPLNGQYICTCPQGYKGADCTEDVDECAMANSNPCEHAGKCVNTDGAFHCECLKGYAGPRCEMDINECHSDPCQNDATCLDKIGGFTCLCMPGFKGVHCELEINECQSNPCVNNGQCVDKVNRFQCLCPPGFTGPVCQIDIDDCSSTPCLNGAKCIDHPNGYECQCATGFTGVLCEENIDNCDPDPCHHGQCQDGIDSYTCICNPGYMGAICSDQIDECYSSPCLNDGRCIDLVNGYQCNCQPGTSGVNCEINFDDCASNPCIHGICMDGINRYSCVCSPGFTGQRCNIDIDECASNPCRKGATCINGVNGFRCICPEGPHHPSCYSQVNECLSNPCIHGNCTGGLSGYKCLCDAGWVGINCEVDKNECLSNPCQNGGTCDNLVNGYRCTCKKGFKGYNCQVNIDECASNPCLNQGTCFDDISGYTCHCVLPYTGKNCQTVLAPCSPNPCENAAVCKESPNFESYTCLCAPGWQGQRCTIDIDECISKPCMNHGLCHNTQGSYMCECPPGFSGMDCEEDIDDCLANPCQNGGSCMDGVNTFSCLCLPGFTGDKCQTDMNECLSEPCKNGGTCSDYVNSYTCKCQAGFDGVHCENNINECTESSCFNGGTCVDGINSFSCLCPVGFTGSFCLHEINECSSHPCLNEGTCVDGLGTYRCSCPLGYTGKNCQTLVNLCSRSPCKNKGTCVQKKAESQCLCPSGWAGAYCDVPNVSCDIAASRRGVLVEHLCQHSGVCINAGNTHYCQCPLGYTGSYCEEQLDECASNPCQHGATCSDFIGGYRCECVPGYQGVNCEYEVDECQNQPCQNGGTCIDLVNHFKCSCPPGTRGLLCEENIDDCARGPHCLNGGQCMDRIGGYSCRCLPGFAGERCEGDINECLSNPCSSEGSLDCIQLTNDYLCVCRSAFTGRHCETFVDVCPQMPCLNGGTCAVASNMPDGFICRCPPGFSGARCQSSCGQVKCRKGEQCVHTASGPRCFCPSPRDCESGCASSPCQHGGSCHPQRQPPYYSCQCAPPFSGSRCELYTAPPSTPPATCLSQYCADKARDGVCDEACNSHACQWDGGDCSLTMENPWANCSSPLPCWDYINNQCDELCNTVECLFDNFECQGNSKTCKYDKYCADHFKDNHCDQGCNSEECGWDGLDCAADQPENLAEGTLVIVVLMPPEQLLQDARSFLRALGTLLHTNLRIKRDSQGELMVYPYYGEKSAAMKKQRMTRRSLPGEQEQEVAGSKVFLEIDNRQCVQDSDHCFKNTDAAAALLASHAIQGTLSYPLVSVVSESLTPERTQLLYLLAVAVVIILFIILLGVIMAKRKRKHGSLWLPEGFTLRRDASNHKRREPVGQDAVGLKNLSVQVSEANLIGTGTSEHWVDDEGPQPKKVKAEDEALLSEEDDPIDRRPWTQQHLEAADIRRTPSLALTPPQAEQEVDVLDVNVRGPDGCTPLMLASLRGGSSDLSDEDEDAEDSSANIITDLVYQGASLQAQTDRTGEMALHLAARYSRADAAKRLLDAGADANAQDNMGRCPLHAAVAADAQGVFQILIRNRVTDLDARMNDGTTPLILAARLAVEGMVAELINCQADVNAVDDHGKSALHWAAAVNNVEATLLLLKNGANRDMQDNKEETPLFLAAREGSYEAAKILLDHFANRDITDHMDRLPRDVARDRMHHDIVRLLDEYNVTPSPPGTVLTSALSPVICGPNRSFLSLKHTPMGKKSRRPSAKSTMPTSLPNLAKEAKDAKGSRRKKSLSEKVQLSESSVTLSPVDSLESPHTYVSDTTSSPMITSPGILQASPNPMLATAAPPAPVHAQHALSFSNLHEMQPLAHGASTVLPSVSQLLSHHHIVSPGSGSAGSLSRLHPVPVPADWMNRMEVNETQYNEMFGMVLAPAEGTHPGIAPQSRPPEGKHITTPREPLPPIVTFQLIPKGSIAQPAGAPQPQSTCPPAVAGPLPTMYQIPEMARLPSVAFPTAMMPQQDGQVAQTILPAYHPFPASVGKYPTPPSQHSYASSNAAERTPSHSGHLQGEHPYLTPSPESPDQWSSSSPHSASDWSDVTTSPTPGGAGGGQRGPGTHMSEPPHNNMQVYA

| SMILES | composite z-score |
| --- | --- |
| COc1ccc(NC(=O)O[C@H]2[C@H](OC(=O)Nc3ccccc3)[C@H](OC(=O)Nc3ccccc3)[C@@H](OC)O[C@@H]2CO)cc1 | 1.15 |
| COCCOC(=O)N1C(=O)[C@@]2(c3ccccc31)[C@H](C(=O)N1CCN(c3ncccn3)CC1)[C@H]1C(=O)O[C@H](c3ccccc3)[C@H](c3ccccc3)N1[C@@H]2c1ccc(O)cc1 | 0.186 |
| CCCCO[C@H]1C[C@H]2C(I)=C[C@@H]1C(=O)[C@]21CO1 | -0.361 |
| COc1ccc(CN(C2=CC[C@@]3(C(N)=O)C(=O)C(Cl)=C(Cl)C(=O)[C@@]3(C#N)C2)S(=O)(=O)c2ccc(Br)cc2)cc1 | 0.765 |
| CCCCN1CC=CC23O[C@@H]4/C=C\CCC(C)OC(=O)C4[C@H]2C(=O)N(C(CO)C(C)C)[C@@H]3C1=O (some centres not stated) | -0.358 |
| [N-]=[N+]=NCc1ccccc1C[C@]1(C(N)=O)N=C(c2ccc(OCCCO)cc2)O[C@H]1c1ccccc1 | 0.639 |
| C=CCNC(=O)[C@H]1[C@@H]2C(=O)O[C@@H](c3ccccc3)[C@@H](c3ccccc3)N2[C@@H](c2ccc(O)cc2)[C@]12C(=O)Nc1ccc(C#CC3(O)CCCCCC3)cc12 | -0.459 |
| NCCCCCNC(=O)[C@@H]1C[C@@H]2C(=O)NCC(=O)N2[C@@H]1c1cccc(OCCO)c1 | 0.756 |

biological target: Pro-neuregulin-1, membrane-bound isoform (Homo sapiens) (UniProt Q02297); experiment: small molecules binding neuregulin-1 protein – biochemical, small-molecule microarray, fluorescence 635/667, psychiatric disease protein project, primary screen (AID 1075); conditions: NRG1 binding, 635 nm fluorescence, higher = more signal;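 further: score combines 667 nm spot fluorescence with signal to noise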
Sequence (Q02297 whole entry, looked up, canonical isoform): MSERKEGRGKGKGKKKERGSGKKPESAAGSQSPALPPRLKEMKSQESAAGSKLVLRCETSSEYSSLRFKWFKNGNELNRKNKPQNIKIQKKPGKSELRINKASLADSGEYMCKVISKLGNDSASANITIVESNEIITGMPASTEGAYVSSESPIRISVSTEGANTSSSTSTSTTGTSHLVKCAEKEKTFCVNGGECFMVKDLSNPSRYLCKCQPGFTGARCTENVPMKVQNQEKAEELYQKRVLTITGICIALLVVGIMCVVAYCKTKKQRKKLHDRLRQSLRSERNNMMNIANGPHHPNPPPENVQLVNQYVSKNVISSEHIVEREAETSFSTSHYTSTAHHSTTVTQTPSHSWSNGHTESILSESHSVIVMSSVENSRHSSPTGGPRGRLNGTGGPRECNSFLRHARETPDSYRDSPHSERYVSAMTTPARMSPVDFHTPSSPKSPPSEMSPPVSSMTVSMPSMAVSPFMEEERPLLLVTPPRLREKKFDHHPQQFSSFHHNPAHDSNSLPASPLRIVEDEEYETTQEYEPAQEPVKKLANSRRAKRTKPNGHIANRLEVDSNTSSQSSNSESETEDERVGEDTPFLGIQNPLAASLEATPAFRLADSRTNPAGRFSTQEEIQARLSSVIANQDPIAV

| SMILES | composite z-score |
| --- | --- |
| COc1cc2c(cc1OC)CN(C(=O)[C@@H]1[C@H]3C(=O)O[C@H](c4ccccc4)[C@H](c4ccccc4)N3[C@H](c3ccc(OCCO)cc3)[C@@]13C(=O)Nc1ccc(C#CC4(O)CCCCCC4)cc13)CC2 | 1.67 |
| C=C(/C(=C/C[C@H](OC(C)=O)c1cccc(OCCO)c1)c1cnc2ccccc2c1)C(C)C | 0.35 |
| OCCCC1=CC(c2ccc(CN3CCCC3)cc2)N(Cc2sc3ccccc3c2Cl)CC1 (configuration not stated) | 0.65 |
| CCOC(=O)C[C@H]1[C@H](OC(=O)c2ccccc2-c2ccccc2)[C@@H](NC(=O)C2CCCCC2)c2cc(OCCCO)ccc2N1C(=O)Cc1ccc(OC)cc1 | -0.0991 |
| CN1C(=O)C2C=CC(C(O)c3cccc4ccccc34)N(N3CCCCC3)C2C1=O (configuration not stated) | 1.67 |
| CC1=C([C@H](O)CCc2ccccc2)[C@H](CO)[C@@H]2C(=O)N(C)C(=O)[C@@H]2C1 | 0.174 |
| O=C1O[C@@H](c2ccccc2)[C@@H](c2ccccc2)N2[C@@H](c3ccc(OCCO)cc3)[C@]3(C(=O)Nc4ccccc43)[C@@H](C(=O)O)[C@H]12 | 1.5 |
| C=C(/C(=C/C[C@@H](OC(C)=O)c1cccc(OCCO)c1)c1cc(C(=O)OC)ccc1OC)C(C)C | -0.202 |
| CCOC(=O)C[C@H]1[C@H](OC(=O)c2cc3ccccc3oc2=O)[C@@H](NC(=O)c2ccc(-c3ccccc3)cc2)c2cc(OCCCO)ccc2N1C(=O)c1ccc2ccccc2n1 | 0.751 |
| CC[C@H]1C2=C3C(CC[C@H]4C(OCc5ccc(F)cc5C(F)(F)F)OC[C@](C)([C@@H]34)N(C(=O)OC(C)(C)C)C2)C(COC)C1COC (some centres not stated) | 0.336 |
| C=CCOC(=O)[C@H]1[C@@H]2C(=O)O[C@@H](c3ccccc3)[C@@H](c3ccccc3)N2[C@@H](c2ccc(OCCOC(=O)[C@H]3C[C@H]4C(=O)N[C@@H](CCCCNC(C)=O)C(=O)N4[C@H]3c3ccc(O)cc3)cc2)[C@]12C(=O)Nc1ccccc12 | 0.285 |
| [N-]=[N+]=Nc1ccccc1[C@@H]1OC(c2ccc(OCCCO)cc2)=N[C@]1(Cc1ccccc1)C(=O)NCC(O)CO (some centres not stated) | 1.66 |
| COc1ccc(C(O)C2C=CC3C(=O)N(c4ccccc4)C(=O)C3N2Nc2ccc([N+](=O)[O-])cc2)cc1 (configuration not stated) | 0.546 |
| O=C1OCC=C[C@H]2OC34C=CCN(Cn5nnc6ccccc65)C(=O)[C@H]3N(CCCO)C(=O)[C@@H]4[C@@H]12 (some centres not stated) | 1.09 |
| CCC[C@@H]1C[C@@]1(CCC)[C@@H](NC(=O)OCc1ccccc1)c1ccc(-c2ccccc2)cc1 | -0.271 |
| CC(C)(C)OC(=O)CC[C@@]1(C(=O)NCc2ccccc2)N=C(c2ccc(OCCCO)cc2)O[C@@H]1c1ccccc1N=[N+]=[N-] | 1.75 |
| COCCCNC(=O)[C@]1(CCS(=O)(=O)c2ccccc2)N=C(c2ccc(OCCCO)cc2)O[C@@H]1c1ccccc1CN=[N+]=[N-] | 1.79 |
| C=C(COC)/C(=C/C[C@H](OC(=O)c1ccncc1)c1ccccc1OCCO)c1cnc2ccccc2c1 | 1.47 |
| O=C(NCC(F)(F)F)[C@@H]1c2ccccc2C(=O)N(Cc2cc(F)cc(C(F)(F)F)c2)[C@H]1c1ccc(CO)cc1 | -0.381 |
